TDP1 cell noCPT: qHTS for Inhibitors of human tyrosyl-DNA phosphodiesterase 1 (TDP1): qHTS in cells in absence of CPT; DT40 Tdp1-/- hTDP1 cells, no CPT, ATP luminescence, 48 h; Potency, µM (doses to about 46.2 µM), for inactives: at the highest dose activity change, negative = growth inhibition, usual class: inhibitors; 15% of 420,000 active; AID 686978, 2013; further: potency means the concentration at half of the fitted maximal effect; nearly all actives have a fitted effect of over 55% in size
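Seeded 400 DT40-hTDP1 cells/well (vehicle DMSO, no 20 nM CPT); pinned compounds; ≥48 hr at 37 °C; CellTiter-Glo luminescence as viability measure.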
IL1B secr inh: qHTS for Inhibitors of Inflammasome Signaling: IL-1-beta AlphaLISA Primary Screen; THP-1 LPS/ATP IL-1B secretion, AlphaLISA, 16 h; hits give low values; activity change, % at 57.5 µM; 4.7% of 360,000 active; AID 743279, 2014; in the data active means activity change below about -50%; inconclusive means mostly about -30% to -49%
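Secreted IL-1B measured by AlphaLISA bead assay after 16 h compound exposure of THP-1 cells; compounds (final up to 57.5 uM) added 1 h before LPS (250 ng/mL) and ATP (1.25 mM) stimulation; lower signal means less secretion.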
HT1080NT lethal: qHTS for induction of synthetic lethality in tumor cells producing 2HG: qHTS for the HT-1080-NT fibrosarcoma cell line; HT-1080-NT fibrosarcoma viability, CellTiter-Glo ATP luminescence, 48 h; Potency, µM (highest dose often 46.1 µM), inactives show top-dose activity, negative = less viability, hits mostly cytotoxic; 1.6% of 360,000 active;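 further: NT is the 2HG producing partner of a matched IDH1 knockdown line; potency means the concentration at half of the fitted maximal effect; 0% = DMSO-treated cells and -100% = media-only wells without cells; nearly all actives have a fitted effect of over 55% in size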
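HT-1080-NT; 750 cells/well; 5% FBS RPMI; 48 h compound, 37 degrees C; CellTiter-Glo luminescence; curve fitting and curve-class assignment.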
TDP1 cell CPT: qHTS for Inhibitors of human tyrosyl-DNA phosphodiesterase 1 (TDP1): qHTS in cells in presence of CPT; chicken DT40 Tdp1-/-;hTDP1 cells + 20 nM CPT, ATP luminescence, 48 h; Potency, µM (series often up to 46.2 µM), inactives show at the highest dose activity change, negative = growth inhibition, usual class: inhibitors; 12% of 420,000 active; further: potency means the concentration at half of the fitted maximal effect; nearly all actives have a fitted effect of over 55% in size
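Chicken DT40 Tdp1-/- cells stably complemented with human TDP1 were seeded at 400 cells/well in medium containing 20 nM camptothecin, exposed to pin-transferred compounds, and grown at 37 °C for at least 48 hr. Viability was read as ATP luminescence.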
HT1080 IDH1KD tx: qHTS for induction of synthetic lethality in tumor cells producing 2HG: qHTS for the HT-1080-IDH1KD cell line. Potency, µM (doses to about 46.1 µM), without a hit: at the top dose activity, negative = toxicity, actives largely listed as cytotoxic. AID 686971, 2013. 2% of 360,000 active. HT-1080 IDH1 knockdown viability, ATP luminescence, 48 h;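 further: potency means the concentration at half of the fitted maximal effect; 0% = DMSO wells and -100% = cell-free medium wells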
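Knockdown cells (IDH1KD HT-1080) received compounds 2 h after plating at 750 cells/well and were kept 48 h at 37 °C in 5% FBS RPMI. A CellTiter-Glo luminescence read gave % activity for curve fitting.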
* marks the source's active call; other numbers are inactive results; ? = inconclusive; · = no result given. An excerpt weighted towards active compounds, which were near 19% of everything screened. Unless noted, the call rests on the fitted dose curve; in most records, active means well fitted curve in the direction sought with a large enough effect; inconclusive means small, poorly fitted or top-dose-only effect, or another doubt; inactive means no such curve, though single readings can be large; an effect the other way counts as inactive or inconclusive. Unless noted, on the % scale 0 is the no-effect control and ±100 the full control effect.

SMILES	TDP1 cell noCPT	IL1B secr inh	HT1080NT lethal	TDP1 cell CPT	HT1080 IDH1KD tx
CC(C)(O)CC[C@@H](O)[C@](C)(O)C1CC[C@@]2(O)C3=CC(=O)[C@]4(O)C[C@@H](O)[C@@H](O)C[C@]4(C)C3CC[C@]12C (stereo partly drawn)	?	59.4	19.6%	?	0.0%
CCN(c1ccccc1)S(=O)(=O)c1ccc(Cl)c(NC(=O)CSc2nc(N)cc(=O)[nH]2)c1	-23.2%	18.3	-2.1%	-26.3%	-8.6%
Cc1cccc(NC(=O)CSCc2cc(=O)n3nc(C4CC4)sc3n2)c1	-14.2%	-7.2	-1.4%	-8.5%	1.2%
O=C(O)CNC(=O)c1ccc(NC(=O)/C(=C/c2ccccc2)NC(=O)c2ccco2)cc1	1.6%	-9.1	16.9%	-2.9%	10.8%
COCCOc1ccc(C(F)(F)F)cc1NC(=O)COC(=O)c1ccc(N2CCCC2=O)cc1	-26.6%	10.3	-1.8%	?	-7.7%
COc1cccc2c1C(=O)C=C(C)C2=O	4.61µM*	-99.8*	18.4µM*	2.91µM*	?
CC(=O)N1CCC2(CC1)CN(Cc1ccc(C#N)cc1)C2	-7.0%	·	·	-1.6%	·
Oc1ccccc1N=Nc1ccccc1O	4.61µM*	127.9	?	4.61µM*	?
NC(Cc1ccc(C(F)(F)F)cc1)c1csc(Nc2ncccn2)n1 (stereo not drawn)	9.2µM*	-52.5*	?	9.2µM*	?
CN(C)CCNC(=O)c1cccc(-c2cnc3c(NC=O)cc(-c4ccc(C(=O)N5CCOCC5)cc4)cn23)c1	11.8%	-5.1	16.8%	-1.2%	0.6%
CCc1cccc(C)c1NC(=S)NCC1CCN(c2ccc(OC)cc2)C1 (stereo not drawn)	20.6µM*	-67.0*	?	20.6µM*	?
COc1ccc(/C=C/c2cnccn2)cc1OC	-25.1%	·	·	-22.3%	·
Cc1ccc(NC(=O)c2cc(S(=O)(=O)N3CCCCC3)ccc2N2CCOCC2)cc1	?	-20.3	-0.9%	-19.8%	2.1%
O=[N+]([O-])c1cc(Br)c(OCc2nnc(-c3ccccc3)o2)c(Br)c1	?	-13.4	0.7%	-29.6%	-1.7%
O=C(CCNc1ccc(Cc2ccncc2)cc1)c1ccc([N+](=O)[O-])cc1	?	-17.3	?	23.1µM*	?
CC1(C(=O)NS(=O)(=O)c2ccc(Cl)cc2)CCN1C(=O)Cc1ccccc1Cl (stereo not drawn)	-12.0%	22.4	16.0%	-14.5%	12.3%
COc1ccccc1-c1cnc(C(O)c2ccc(C(C)(C)C)cc2)[nH]1 (stereo not drawn)	18.4µM*	-14.0	-7.3%	?	?
Cn1c(=O)c2c(nc(SCC(=O)c3cccs3)n2Cc2ccc(F)cc2)n(C)c1=O	11.6µM*	9.2	5.0%	20.6µM*	0.2%
COc1ccc(/C=N\NC(=O)COc2ccc(C(C)(C)C)cc2)cc1Cn1nc(C)cc1C	20.6µM*	13.1	?	?	?
CCC(C)NC(=O)c1ccccc1NC(=O)c1ccc(CSc2ccccc2)cc1 (stereo not drawn)	?	6.8	4.1%	?	1.1%
Cc1ccc2nc(NCc3ccccc3)c3nnnn3c2c1	-19.0%	·	·	-21.4%	·
NS(=O)(=O)c1cccc(Nc2nc3ccccc3nc2NS(=O)(=O)c2ccc(Cl)cc2)c1	-17.4%	?	18.4µM*	-23.5%	20.6µM*
O=C(Cc1cccs1)N(Cc1cccs1)C1(C(=O)NC2CCCCC2)CCCCC1	16.4µM*	-52.3*	3.9%	25.9µM*	-0.4%
O=C(CN1C2=NCCCN2c2ccccc21)c1cccc(Br)c1	23.1µM*	-26.4	-27.3%	?	-23.8%

Assay outcomes: PubChem BioAssay, National Center for Advancing Translational Sciences (NCATS)
